Laboratory results published in PubChem BioAssay (EPA / NIEHS).
Values joined by “and” are separate entries in the source; they are usually repeats but may differ in a detail not shown here. Identical values can stand only once. Records with an inconclusive call do not appear. Some compounds were tested as several samples or in several runs, with calls that do not always agree. Active and inactive are the calls of the source. Rule for the calls, unless noted: active = hit-call score of the fitted dose curve at least 0.9, where 1 is the maximum; inactive = score below 0.9.

Legend:
[1] = read-out: Monocyte Chemoattractant Protein-1 (MCP1), CCL2 (gene 6347); experiment: BSK_SAg_MCP1: BioMAP Diversity Plus: SAg Assay for Monocyte Chemoattractant Protein-1 (MCP1) Biomarker Activity (AID 2283090); details: primary human HUVEC with PBMC; actives raise or lower the signal
How it was run: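 Values derive from bidirectional fitting of ELISA-measured MCP1 against DMSO controls. Readings were taken 24 h after dosing human vascular endothelial cells co-cultured with peripheral blood mononuclear cells under superantigen stimulation.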

[2] = read-out: E-selectin (Homo sapiens) (UniProt P16581); experiment: BSK_SAg_Eselectin: BioMAP Diversity Plus: SAg Assay for Eselectin Biomarker Activity (AID 2283091); details: primary human HUVEC with PBMC; actives raise or lower the signal
How it was run: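 Cell-surface E-selectin is read by ELISA at 24 h in the SAg co-culture of HUVEC and PBMC. Curves are fitted in both directions relative to DMSO. Parallel SRB total-protein staining tracks overt toxicity.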

[3] = read-out: Monokine induced gamma interferon (MIG), CXCL9 (gene 4283); experiment: BSK_SAg_MIG: BioMAP Diversity Plus: SAg Assay for Monokine induced gamma interferon (MIG) Biomarker Activity (AID 2283092); details: primary human HUVEC with PBMC; actives raise or lower the signal
How it was run: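 Endothelial cells and PBMC were co-cultured, exposed to test chemicals, and sampled 24 h later. MIG was measured by ELISA, and responses were fitted in both directions relative to DMSO.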

[4] = BSK_SAg_PBMCCytotoxicity: PBMC Cytotoxicity Assessment in the BioMAP Diversity Plus: SAg Assay (AID 2283093); details: primary human HUVEC with PBMC;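 note: PBMC viability measured as Alamar Blue reduction fluorescence at 546/580 nm; fitted both ways against DMSO so a hit may be loss or gain of signal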;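 for AC50: PBMC superantigen activated with SEB plus TSST-1 one hour after compound addition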
How it was run: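 Alamar Blue reduction (6 h, ex/em 546/580 nm) read after 90 h culture of PBMC pre-dosed 1 h then stimulated with SEB plus TSST-1, 20 ng/mL each. Gain or loss of signal fitted relative to DMSO.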

[5] = BSK_SAg_Proliferation: Cell Proliferation Assessment in the BioMAP Diversity Plus: SAg Assay (AID 2283095); details: primary human HUVEC with PBMC;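 note: relative cell number as total protein by SRB absorbance in sub-confluent culture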
How it was run: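 HUVEC/PBMC co-culture, 96-well. TCA-fixed (10%), 0.1% SRB stain, A560 at 96 h. Protein content used as viability readout; bidirectional fitting vs DMSO control.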

[6] = BSK_SAg_SRB: Viability Assessment in the BioMAP Diversity Plus: SAg Assay (AID 2283096); details: primary human HUVEC with PBMC;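 note: cells read one day after compound addition; hits may be either gain or loss of signal compared with DMSO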
How it was run: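 SRB absorbance at 560 nm served as the viability read-out. Cells (HUVEC plus peripheral blood mononuclear cells) were TCA-fixed and stained 24 h post-dosing; activity fitted in both directions against DMSO controls.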

[7] = read-out: Interleukin-8 (IL8), CXCL8 (gene 3576); experiment: BSK_SAg_IL8: BioMAP Diversity Plus: SAg Assay for Interleukin-8 (IL8) Biomarker Activity (AID 2283094); details: primary human HUVEC with PBMC; actives raise or lower the signal
How it was run: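 HUVEC/PBMC co-culture, 24 h post-dose; IL-8 by ELISA. Gain or loss of signal fitted bidirectionally vs DMSO baseline.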

[8] = molecular target: human CYP19A1, CYP19A1 (gene 1588) (UniProt P11511); experiment: NVS_ADME_hCYP19A1: NovaScreen (NVS) CYP450-related Enzyme Activity (ADME) Assay for human CYP19A1 (AID 2283098; active = hit-call score of the fitted dose curve at least 0.9, where 1 is the maximum;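 for AC50: potency for inhibitors seen as loss of fluorescent enzyme signal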)
How it was run: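 Primary testing was in duplicate at a single 10 uM concentration, with actives followed up in concentration-response series. Fluorescence read-out of recombinant enzyme activity at 0.5 h, cell-free. Acetonitrile was the negative-control baseline.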

[9] = molecular target: human CYP1A1, CYP1A1 (gene 1543) (UniProt P04798); experiment: NVS_ADME_hCYP1A1: NovaScreen (NVS) CYP450-related Enzyme Activity (ADME) Assay for human CYP1A1 (AID 2283100; active = hit-call score of the fitted dose curve at least 0.9, where 1 is the maximum)
How it was run: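 Chemicals were first tested in duplicate at 10 uM, and those passing a 30% inhibition threshold were rerun as concentration series topping at 20 uM. Fluorescence read-out of recombinant enzyme turnover after 1 h, relative to acetonitrile.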

Measured: AC50

Sequence of human CYP19A1, CYP19A1 (gene 1588) (P11511 whole entry, looked up): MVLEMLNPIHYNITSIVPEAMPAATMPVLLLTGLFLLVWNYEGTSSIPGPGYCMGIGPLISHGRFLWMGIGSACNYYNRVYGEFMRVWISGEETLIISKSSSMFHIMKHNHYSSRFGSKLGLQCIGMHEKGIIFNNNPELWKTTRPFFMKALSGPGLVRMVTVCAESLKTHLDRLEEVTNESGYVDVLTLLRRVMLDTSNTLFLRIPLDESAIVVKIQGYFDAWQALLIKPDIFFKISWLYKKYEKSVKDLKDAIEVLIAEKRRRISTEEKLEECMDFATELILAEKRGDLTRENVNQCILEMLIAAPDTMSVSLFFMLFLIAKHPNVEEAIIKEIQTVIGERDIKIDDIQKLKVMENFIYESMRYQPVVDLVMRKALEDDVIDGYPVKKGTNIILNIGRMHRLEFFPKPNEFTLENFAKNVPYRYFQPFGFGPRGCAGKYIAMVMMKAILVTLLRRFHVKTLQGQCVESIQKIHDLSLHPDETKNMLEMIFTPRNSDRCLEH
Sequence of E-selectin (Homo sapiens) (P16581 whole entry, looked up): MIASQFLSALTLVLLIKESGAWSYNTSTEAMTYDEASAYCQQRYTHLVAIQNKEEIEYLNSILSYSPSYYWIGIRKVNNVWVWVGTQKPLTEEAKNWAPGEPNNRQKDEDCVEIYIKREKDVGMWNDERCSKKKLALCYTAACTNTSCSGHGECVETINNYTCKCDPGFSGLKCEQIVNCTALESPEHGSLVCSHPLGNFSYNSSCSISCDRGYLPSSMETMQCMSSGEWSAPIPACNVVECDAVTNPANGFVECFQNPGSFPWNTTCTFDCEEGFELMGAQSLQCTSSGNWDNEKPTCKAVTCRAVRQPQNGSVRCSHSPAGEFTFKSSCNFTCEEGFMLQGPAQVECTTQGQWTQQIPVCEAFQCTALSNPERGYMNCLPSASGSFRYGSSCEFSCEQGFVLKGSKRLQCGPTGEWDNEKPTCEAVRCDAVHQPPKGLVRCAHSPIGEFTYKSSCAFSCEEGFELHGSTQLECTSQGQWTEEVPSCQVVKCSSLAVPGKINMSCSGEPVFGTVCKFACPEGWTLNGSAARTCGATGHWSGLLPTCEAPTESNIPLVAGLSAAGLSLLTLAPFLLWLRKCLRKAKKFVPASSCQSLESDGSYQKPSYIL
Sequence of human CYP1A1, CYP1A1 (gene 1543) (P04798 whole entry, looked up): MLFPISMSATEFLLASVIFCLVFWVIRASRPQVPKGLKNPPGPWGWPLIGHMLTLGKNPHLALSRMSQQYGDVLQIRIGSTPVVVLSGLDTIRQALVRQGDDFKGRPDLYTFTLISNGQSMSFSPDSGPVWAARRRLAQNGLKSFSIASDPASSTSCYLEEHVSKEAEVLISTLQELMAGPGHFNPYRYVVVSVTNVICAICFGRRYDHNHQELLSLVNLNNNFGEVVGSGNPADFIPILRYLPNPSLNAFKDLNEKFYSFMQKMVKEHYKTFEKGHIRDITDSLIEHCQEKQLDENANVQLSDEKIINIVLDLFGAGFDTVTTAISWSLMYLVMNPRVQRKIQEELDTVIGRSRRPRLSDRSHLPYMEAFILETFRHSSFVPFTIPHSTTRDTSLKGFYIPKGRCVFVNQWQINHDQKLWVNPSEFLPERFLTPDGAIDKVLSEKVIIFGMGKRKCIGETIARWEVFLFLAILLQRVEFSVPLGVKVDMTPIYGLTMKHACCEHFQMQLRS

Cc1cc(Cl)ccc1OCC(=O)O
not listed: [7] | [8] | [9]
inactive: all other assays above

CCCCNC(=O)n1c(NC(=O)OC)nc2ccccc21
active: [5] 6.25 µM | [6] 12.3 µM
not listed: [8] | [9]
inactive: all other assays above

O=C(O)COc1nc(Cl)c(Cl)cc1Cl
not listed: [7] | [8] | [9]
inactive: all other assays above

CNC(=O)ON=CC(C)(C)SC
not listed: [7] | [8] | [9]
inactive: all other assays above

N#Cc1nn(-c2c(Cl)cc(C(F)(F)F)cc2Cl)c(N)c1S(=O)C(F)(F)F (stereo not given)
active: [1] 30 µM | [2] 29.8 µM | [3] 35 µM | [4] 5.04 µM | [5] 15.6 µM | [6] 34 µM

O=C(Nc1ccccc1)Nc1ccnc(Cl)c1
active: [2] 14.2 µM | [7] 20 µM | [5] 33.5 µM | [9] 9.34 µM
inactive: all other assays above

COC(=O)N(OC)c1ccccc1COc1ccn(-c2ccc(Cl)cc2)n1
active: [1] 4.97 µM | [2] 3.97 µM | [3] 11.9 µM | [4] 0.222 µM | [7] 2.92 µM | [5] 3.97 µM | [6] 8.48 µM | [9] 1.87 µM
inactive: [8]

Cc1c(F)c(F)c(COC(=O)C2C(/C=C(\Cl)C(F)(F)F)C2(C)C)c(F)c1F (stereo not given)
active: [2] 12.5 µM | [5] 26.6 µM | [6] 25.9 µM
inactive: [1] | [3] | [4] | [7]

CC(C)(C)c1ccc(CSc2cnn(C(C)(C)C)c(=O)c2Cl)cc1
active: [1] 1.11 µM | [2] 0.148 µM | [4] 0.0975 µM | [5] 6.61 µM | [6] 13.6 µM
inactive: [3]

CC1=C(C(=O)Nc2ccccc2)SCCO1
not listed: [7] | [8] | [9]
inactive: all other assays above

COC(=O)c1ccccc1C(=O)OC
not listed: [7] | [8] | [9]
inactive: all other assays above

CCCCNC(=O)OCC#CI
active: [1] 29.2 µM and 26.1 µM | [2] 25 µM and 22.7 µM | [3] 35.1 µM and 36.5 µM | [4] 7.02 µM and 7.09 µM | [5] 2.71 µM and 2.68 µM | [6] 28.6 µM

CC(C)Oc1cc(-n2nc(C(C)(C)C)oc2=O)c(Cl)cc1Cl
active: [1] 29.9 µM | [2] 30.3 µM | [3] 31.9 µM | [4] 34.4 µM | [7] 31.2 µM | [5] 31.3 µM | [6] 30.5 µM

CS/C(C)=N/OC(=O)N(C)SN(C)C(=O)O/N=C(\C)SC
active: [1] 30.1 µM | [2] 31.4 µM | [3] 35.6 µM | [4] 8.27 µM | [7] 16 µM | [5] 5.3 µM | [6] 28.4 µM | [9] 10 µM

N#Cc1cc(Br)c(O)c(Br)c1
inactive: [1] | [2] | [3]
active: [4] 14.4 µM | [7] 30.5 µM | [5] 33.4 µM | [6] 20 µM

COP(N)(=O)SC (stereo not given)
not listed: [9]
inactive: all other assays above

CC(C)C1(C)N=C(c2nc3ccccc3cc2C(=O)O)NC1=O (stereo not given)
not listed: [8] | [9]
inactive: all other assays above

CCc1nn(C)c(C(=O)NCc2ccc(C(C)(C)C)cc2)c1Cl
active: [1] 20 µM | [2] 3.97 µM | [3] 34.7 µM | [4] 34.8 µM | [5] 20 µM | [6] 29.4 µM

CCCCOC(=O)c1ccccc1C(=O)OCCCC
active: [2] 20 µM | [5] 29.2 µM and 31.4 µM
inactive: [1] | [2] | [3] | [4] | [6] | [8] | [9]

CO/C=C(/C(=O)OC)c1ccccc1Oc1cc(Oc2ccccc2C#N)ncn1
inactive: [1] | [3] | [4] | [6] | [8]
active: [1] 26.6 µM and 25.4 µM | [2] 17.4 µM [middle of 4 runs] | [3] 34.9 µM and 34.2 µM and 30 µM | [4] 6.9 µM and 5.28 µM and 13 µM | [7] 12.5 µM [middle of 4 runs] | [5] 13.9 µM [middle of 4 runs] | [6] 21.1 µM and 15.4 µM

COc1nc(C)nc(NC(=O)NS(=O)(=O)c2ccccc2Cl)n1
not listed: [7] | [8] | [9]
inactive: all other assays above

CCOc1cc(Oc2ccc(C(F)(F)F)cc2Cl)ccc1[N+](=O)[O-]
inactive: [1] | [3] | [4]
active: [2] 9.5 µM | [5] 18.5 µM | [6] 13.3 µM

CCNc1nc(Cl)nc(NCC)n1
not listed: [8]
inactive: all other assays above

COC(=O)C(C)Oc1ccc(Oc2ccc(Cl)cc2Cl)cc1 (stereo not given)
inactive: [1] | [2] | [3] | [4] | [5] | [6]
active: [1] 20 µM

Oc1ccccc1-c1ccccc1
active: [8] 4.05 µM
not listed: [9]
inactive: all other assays above

CCCN(CCC)c1c([N+](=O)[O-])cc(S(N)(=O)=O)cc1[N+](=O)[O-]
active: [1] 34.8 µM [middle of 4 runs] | [2] 33.1 µM and 31.4 µM and 30 µM | [3] 39.5 µM [middle of 4 runs] | [4] 30.7 µM [middle of 4 runs] | [5] 30.2 µM [middle of 4 runs] | [6] 32.3 µM [middle of 4 runs]
